Reference: PubChem BioAssay (NCATS)
Records with an inconclusive call do not appear. Activity calls are given as the source filed them. Calls follow the shape of the dose curve; as a rule, active = well fitted curve in the direction sought with a large enough effect; inconclusive = small, poorly fitted or top-dose-only effect, or another doubt; inactive = no such curve, though single readings can be large; an effect the other way counts as inactive or inconclusive. Starred links: 1 amine or outer side, 2 acyl side, 3 side chain; linkers in the order of their positions; H or OH if unused. Positions of bridges follow the written chain, without caps; N, C: chain ends. Non-standard residues stand in square brackets, D forms with d. Residues, ends and D or L forms follow the SMILES beside them. Chains are numbered I, II in the order given. Actinocin(9to1) = Cc1c2oc3c(C)ccc(C(=O)[*:1])c3nc-2c(C(=O)[*:2])c(N)c1=O; NMeV = CN[CH](C(=O)O)C(C)C; Sar = CNCC(=O)O

How the values were obtained:
[1] = qHTS of pediatric cancer cell lines to identify multiple opportunities for drug repurposing: Primary screen for BT-12 cells (AID 1347101); also: nearly all actives have a fitted effect of over 25% in size
How it was run: (§1)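 Cells (500-1,000/well) rested 5 h, then received compounds for 48 h; metabolically active cells were measured by CellTiter-Glo luminescence. Final concentrations spanned up to 46 µM (MIPE, 11-point) or 0.59 nM-46 µM (NPC, 8-point) in primary screens, 11-point in follow-ups.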

[2] = qHTS of pediatric cancer cell lines to identify multiple opportunities for drug repurposing: Primary screen for Rh18 cells (AID 1347102); also: nearly all actives have a fitted effect of over 65% in size
How it was run: (§2)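 Viability after 48 h compound treatment at 37C, 500-1,000 cells/well, read as ATP luminescence with CellTiter-Glo. Primary screens used 11-point (MIPE, 0.78 nM-46 µM) or 8-point (NPC, 0.59 nM-46 µM) final concentrations; follow-up screens used 11-point dilutions.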

[3] = qHTS of pediatric cancer cell lines to identify multiple opportunities for drug repurposing: Primary screen for OHS-50 cells (AID 1347103); also: nearly all actives have a fitted effect of over 40% in size
How it was run: as §1

[4] = qHTS of pediatric cancer cell lines to identify multiple opportunities for drug repurposing: Primary screen for RD cells (AID 1347104); also: nearly all actives have a fitted effect of over 55% in size
How it was run: (§3)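 ATP-based luminescence (CellTiter-Glo) quantifies viability after a 48-hour exposure. Compounds are dosed across 8 or 11 final concentrations; DMSO and 2.3 µM bortezomib serve as controls.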

[5] = qHTS of pediatric cancer cell lines to identify multiple opportunities for drug repurposing: Primary screen for Rh41 cells (AID 1347108); also: nearly all actives have a fitted effect of over 70% in size;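 as to activity change, negative = cytotoxic: luminescence drop marks cytotoxic hits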
How it was run: as §3

[6] = qHTS of pediatric cancer cell lines to identify multiple opportunities for drug repurposing: Confirmatory screen for NB1643 cells (AID 1347109); also: nearly all actives have a fitted effect of over 45% in size
How it was run: as §2

[7] = qHTS of pediatric cancer cell lines to identify multiple opportunities for drug repurposing: Confirmatory screen for A673 cells (AID 1347110); also: nearly all actives have a fitted effect of over 65% in size
How it was run: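 Forty-eight-hour viability assay. Follow-up compounds ran at 11-point dilutions; positive control bortezomib at 2.3 uM final, neutral control DMSO.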

[8] = qHTS of pediatric cancer cell lines to identify multiple opportunities for drug repurposing: Confirmatory screen for SK-N-MC cells (AID 1347111);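 also: cells exposed to compound for 48 h before the readout; nearly all actives have a fitted effect of over 70% in size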
How it was run: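 SK-N-MC cells at 500-1,000 cells/well in growth media were pre-incubated 5 h, then exposed to compounds at 11-point dilutions for 48 h at 37 degrees C, 5% CO2. Viability was read as CellTiter-Glo luminescence.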

[9] = qHTS of pediatric cancer cell lines to identify multiple opportunities for drug repurposing: Confirmatory screen for LAN-5 cells (AID 1347113); also: nearly all actives have a fitted effect of over 65% in size
How it was run: as §2

[10] = qHTS of pediatric cancer cell lines to identify multiple opportunities for drug repurposing: Confirmatory screen for DAOY cells (AID 1347114); also: nearly all actives have a fitted effect of over 65% in size
How it was run: (§4)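 Viability measured as metabolically active cells via CellTiter-Glo luminescence following 48 hours of compound exposure, 11-point dilutions in confirmatory testing. 500-1,000 cells/well plated 5 hours before dosing; controls were DMSO and 2.3 µM bortezomib.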

[11] = qHTS of pediatric cancer cell lines to identify multiple opportunities for drug repurposing: Confirmatory screen for BT-37 cells (AID 1347117); details: BT-37 pediatric cancer cells, viability; activity change, negative = cytotoxic: at 45.9 µM (top of the series); also: nearly all actives have a fitted effect of over 55% in size
How it was run: as §2

[12] = qHTS of pediatric cancer cell lines to identify multiple opportunities for drug repurposing: Confirmatory screen for TC32 cells (AID 1347118); also: nearly all actives have a fitted effect of over 65% in size
How it was run: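 Luminescent CellTiter-Glo read-out of metabolically active TC32 cells after 48 h compound exposure. Primary: MIPE 11-point, 0.78 nM–46 µM; NPC 8-point, 0.59 nM–46 µM. Confirmatory: 11-point dilutions.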

[13] = qHTS of pediatric cancer cell lines to identify multiple opportunities for drug repurposing: Confirmatory screen for control Hh wild type fibroblast cells (AID 1347121); also: nearly all actives have a fitted effect of over 70% in size
How it was run: as §2

[14] = qHTS of pediatric cancer cell lines to identify multiple opportunities for drug repurposing: Primary screen for MG 63 (6-TG R) cells (AID 1347105); also: nearly all actives have a fitted effect of over 50% in size
How it was run: as §3

[15] = qHTS of pediatric cancer cell lines to identify multiple opportunities for drug repurposing: Confirmatory screen for NB-EBc1 cells (AID 1347115); also: nearly all actives have a fitted effect of over 45% in size
How it was run: as §2

[16] = qHTS of pediatric cancer cell lines to identify multiple opportunities for drug repurposing: Confirmatory screen for SJ-GBM2 cells (AID 1347116); also: nearly all actives have a fitted effect of over 60% in size
How it was run: as §4

[17] = qHTS of pediatric cancer cell lines to identify multiple opportunities for drug repurposing: Confirmatory screen for MG 63 (6-TG R) cells (AID 1347119); also: nearly all actives have a fitted effect of over 55% in size
How it was run: as §2

[18] = qHTS of pediatric cancer cell lines to identify multiple opportunities for drug repurposing: Primary screen for control Hh wild type fibroblast cells (AID 1347106); also: nearly all actives have a fitted effect of over 55% in size;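 as to activity change, negative = cytotoxic: a drop in luminescence marks cytotoxicity and a rise apparent proliferation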
How it was run: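 Cells (500-1,000/well) in growth media were settled 5 h at 37 degrees C, then given compounds for 48 h. Viability was read as CellTiter-Glo luminescence. Primary runs used MIPE at 11 points (0.78 nM-46 µM) and NPC at 8 points (0.59 nM-46 µM); follow-ups used 11 points.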

[19] = qHTS of pediatric cancer cell lines to identify multiple opportunities for drug repurposing: Primary screen for Rh30 cells (AID 1347107); also: nearly all actives have a fitted effect of over 75% in size
How it was run: as §2
Potency is read from the fitted curve at half-maximal effect.

In the case of `Cc1c2oc3c(C)ccc(C(=O)NC4C(=O)NC(C(C)C)C(=O)N5CCCC5C(=O)N(C)CC(=O)N(C)C(C(C)C)C(=O)OC4C)c3nc-2c(C(=O)NC2C(=O)NC(C(C)C)C(=O)N3CCCC3C(=O)N(C)CC(=O)N(C)C(C(C)C)C(=O)OC2C)c(N)c1=O` (configuration not stated) (I: TVP[Sar][NMeV] / II: TVP[Sar][NMeV]; ester I:1-I:C, II:1-II:C; linker I:N-II:N via Actinocin(9to1); configuration not given here), the Potency [1] is reported as 1 nM (active), the Potency [2] is reported as 1870 nM (active) and the Potency [3] is reported as 1 nM (active). The Potency [4] was 1 nM (active), the Potency [5] was 1 nM (active) and the Potency [6] was “inactive”. The Potency [7] was 14.7 nM (active), the Potency [8] was 7.4 nM (active) and the Potency [9] was 2.3 nM (active). The Potency [10] was 36.9 nM (active), the Potency [11] was 2.6 nM (active) and the Potency [12] was 16.5 nM (active). For the same compound, the Potency [13] was “inactive”.

In the case of `O=C(Nc1cccc(Nc2ncc(Br)c(NCCc3cnc[nH]3)n2)c1)N1CCCC1`, the Potency [1] is reported as 19300 nM (active), the Potency [2] is reported as 9350 nM (active) and the Potency [3] is reported as 17200 nM (active). For the same compound, the Potency [4] was 16600 nM (active), the Potency [14] was 14800 nM (active) and the Potency [5] was 9350 nM (active).

In the case of `O=C(O)C[C@H](O)C[C@H](O)C=Cc1c(C2CC2)nc2ccccc2c1-c1ccc(F)cc1`, the Potency [1] is reported as 273 nM (active), the Potency [2] is reported as 4690 nM (active) and the Potency [3] is reported as 3060 nM (active). For the same compound, the Potency [4] was 18700 nM (active), the Potency [14] was 1480 nM (active) and the Potency [5] was 4690 nM (active). For the same compound, the Potency [7] was 2330 nM (active), the Potency [8] was 4650 nM (active) and the Potency [10] was 1470 nM (active). For the same compound, the Potency [15] was “inactive”, the Potency [12] was 2930 nM (active) and the Potency [13] was “inactive”.

In the case of `CN[C@@H]1C[C@H]2O[C@@](C)([C@H]1OC)n1c3ccccc3c3c4c(c5c6ccccc6n2c5c31)C(=O)N[C@H]4O`, the Potency [1] is reported as 27300 nM (active), the Potency [2] is reported as 590 nM (active) and the Potency [3] is reported as 217 nM (active). The Potency [4] was 1050 nM (active), the Potency [14] was 187 nM (active) and the Potency [6] was 737 nM (active). For the same compound, the Potency [7] was 369 nM (active), the Potency [8] was 233 nM (active) and the Potency [9] was 928 nM (active). For the same compound, the Potency [10] was 1470 nM (active), the Potency [15] was 2610 nM (active) and the Potency [16] was 2610 nM (active). The Potency [11] was 2610 nM (active), the Potency [12] was 414 nM (active) and the Potency [17] was 104 nM (active). For the same compound, the Potency [13] was 10400 nM (active).

In the case of `C[C@H](CCC(=O)O)[C@H]1CCC2C3C[C@H](O)[C@@H]4C[C@H](O)CC[C@]4(C)C3CC[C@@]21C` (some centres not stated), the Potency [1] is reported as “inactive”, the Potency [2] is reported as “inactive” and the Potency [3] is reported as “inactive”. For the same compound, the Potency [4] was “inactive”, the Potency [14] was “inactive” and the Potency [5] was “inactive”.

With `O=C(O)C=Cc1ccc(Cn2ccnc2)cc1` the Potency [1] was “inactive”, the Potency [2] was “inactive” and the Potency [4] was “inactive”. For the same compound, the Potency [14] was “inactive”, the Potency [18] was “inactive” and the Potency [19] was “inactive”.

With `NC(=NCCCCCCN=C(N)N=C(N)Nc1ccc(Cl)cc1)N=C(N)Nc1ccc(Cl)cc1` the Potency [1] was 13700 nM (active), the Potency [2] was 20900 nM (active) and the Potency [4] was 11800 nM (active). The Potency [14] was 14800 nM (active), the Potency [18] was 8330 nM (active) and the Potency [19] was 4690 nM (active). The Potency [5] was 7430 nM (active).

In the case of `CC(C)N(CC[C@H](c1ccccc1)c1cc(CO)ccc1O)C(C)C`, the Potency [1] is reported as “inactive”, the Potency [2] is reported as “inactive” and the Potency [4] is reported as “inactive”. For the same compound, the Potency [14] was “inactive”, the Potency [18] was “inactive” and the Potency [19] was “inactive”.
